# Data reported in ChEMBL document CHEMBL1157539, “Thousands of chemical starting points for antimalarial lead identification” (Nature, 2010).
# Assays:
# Type in all cases: functional
# Plasmodium falciparum [1] = experiment: GSK_TCMDC: Inhibition of Plasmodium falciparum 3D7 in whole red blood cells, using parasite LDH activity as an index of growth. Test compounds present at 2uM
# Plasmodium falciparum [2] = experiment: GSK_TCMDC: Inhibition of Plasmodium falciparum Dd2 in whole red blood cells, using parasite LDH activity as an index of growth. Test compounds present at 2uM
# HepG2 = experiment: GSK_TCMDC: Percent inhibition of human HepG2 cell line. Test compounds present at 10uM.
smiles,measurement,setting,value
CCOc1cc(CNCCCCCCNCc2cc(OCC)c(OCC)c3ccccc23)c2ccccc2c1OCC.CS(=O)(=O)O,Inhibition,Plasmodium falciparum [1],100%
same,Inhibition,Plasmodium falciparum [2],99%
same,Inhibition,HepG2,100%
O=C(/C=C/c1ccc(Cl)c(Cl)c1)NCC1CCN(Cc2ccc(O)cc2)CC1.O=C(O)C(F)(F)F,Inhibition,Plasmodium falciparum [1],98%
same,Inhibition,Plasmodium falciparum [2],0%
same,Inhibition,HepG2,4%
CCCN(Cc1nnc(-c2ccco2)o1)C(=O)C1CCCN(C(=O)c2ccc(Cl)cc2)C1 (stereo not given),Inhibition,Plasmodium falciparum [1],96%
same,Inhibition,Plasmodium falciparum [2],96%
same,Inhibition,HepG2,0%
CNCc1cccc2nc(-c3csc(Cc4cc(Cl)ccc4OCC(C)C)n3)[nH]c12,Inhibition,Plasmodium falciparum [1],100%
same,Inhibition,Plasmodium falciparum [2],33%
same,Inhibition,HepG2,9%
CC(C)CC(NC(=O)c1ccc(F)cc1)C(=O)N[C@H](/C=N/N1CCNC1=O)CC(C)C (stereo not given in full),Inhibition,Plasmodium falciparum [1],89%
same,Inhibition,Plasmodium falciparum [2],84%
same,Inhibition,HepG2,0%
CC(CN1CCN(C)CC1)C(=O)Nc1ccc(-c2cccc(-c3nc4cc(C(F)(F)F)ccc4[nH]3)c2)cc1 (stereo not given),Inhibition,Plasmodium falciparum [1],99%
same,Inhibition,Plasmodium falciparum [2],96%
same,Inhibition,HepG2,16%
COCCNCc1ccc(-c2cccc(CN(C(=O)NCCc3ccccc3)C3CCN(Cc4ccccc4)CC3)c2)cc1.O=C(O)C(F)(F)F,Inhibition,Plasmodium falciparum [1],88%
same,Inhibition,Plasmodium falciparum [2],90%
same,Inhibition,HepG2,25%
COc1ccc(NC(=O)[C@H](Cc2ccccc2)Nc2cc(C)nc(NCCOc3ccccc3)n2)cc1.O=C(O)C(F)(F)F,Inhibition,Plasmodium falciparum [1],98%
same,Inhibition,Plasmodium falciparum [2],25%
same,Inhibition,HepG2,11%
Br.CCSc1ccccc1CON1C(=N)N=C(N)NC1(C)C,Inhibition,Plasmodium falciparum [1],96%
same,Inhibition,Plasmodium falciparum [2],10%
same,Inhibition,HepG2,62%
COc1ccc2ncc(F)c(CCN3CC[C@@H](CNCc4ccc5c(c4C)OCCO5)C3)c2n1.Cl,Inhibition,Plasmodium falciparum [1],94%
same,Inhibition,Plasmodium falciparum [2],11%
same,Inhibition,HepG2,17%
